The assay concerns Aedes aegypti neuropeptide Y-like receptor 7 (NPYLR7). Put plainly: agonists of mosquito NPYLR7 receptor, primary screen, cell-based, Aedes aegypti, calcium fluorescence, mosquito biting behavior (AID 1259423).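 Further: 0% = vehicle and 100% = reference agonist at the receptor.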 The conditions noted are these: HEK293T NPYLR7/Galpha15, GCaMP6s calcium fluorescence, at 10 µM, stronger effect = higher value.
[1] abbreviates: measured here: Max-Min RFU normalised activation.

Molecules are shown by their SMILES. Where “and” joins values, the source holds several entries; their conditions need not be identical. Equal entries are not always repeated. Among all 270,000 compounds or so, about 410 (0.15%) were called active. The sample holds actives, similar compounds and a random draw of the others, so the mix is not that of the screen. No stated cut-off is given here; in the data, active means activation above about 40%; inactive means the rest, inconclusive results apart. A structure can be active in one record and inactive in another.

With `CNC(=O)NC(=O)C(C)Sc1nnc(-c2ccco2)n1CCC(N)=O` (configuration not stated), the activation was 1.74% (inactive). Moreover, the activation under setting [1] was 5.62%.
Taken in the same sequence, the figures for `CC(=O)N1CCc2c(sc(NC(=O)c3cccs3)c2-c2nc3ccccc3s2)C1` were 3.8% (inactive) and 5.03%.
`CCc1nc2c(OCC=C(C)C)cccn2c1N(C)C(=O)c1ccco1`: the activation was 6.84% (inactive). In addition, under setting [1], the activation is -5.05%.
For `O=S(=O)(Cc1ccc(F)cc1)NCc1ccccc1OC(F)F`, in that order: 1.17% (inactive) and 1.23%.
Taken in the same sequence, the figures for `O=C(NC1COC2(CCCCC2)C1)c1ccco1` (configuration not stated) were -4.17% (inactive) and -7.46%.
In the case of `Cn1cc(NC(=O)Nc2cccc(N3CCCCCC3)c2)cn1`, the activation is 8.13% (inactive). In addition, the activation under setting [1] stood at 3.07%.
Taken in the same sequence, the figures for `COCc1c(Br)c(C)nc(OCC(=O)N/N=C\c2cc(Br)c(OCc3ccc(Cl)cc3)c(OC)c2)c1C#N` were 25.2% (inactive) and 27.7%.
For `COc1ccccc1CNC1CC2CCC1(C)C2(C)C` (configuration not stated), the activation is 7.42% (inactive). Further, the activation under setting [1] amounted to 2.21%.
For `CCOc1ccc(C(=O)Nc2sc3c(c2-c2nc4ccccc4s2)CCN(C)C3)cc1`, in that order: 105% (active) and 107%.
Taken in the same sequence, the figures for `N#C/C(=C/c1cn(-c2ccccc2)nc1-c1ccco1)c1nc2ccccc2c(=O)[nH]1` were 11.8% (inactive) and 10.5%.
For `CON(C)C(=O)c1cccc(CN2CCS(=O)(=O)CC2)c1`, in that order: 7.7% (inactive) and 4.38%.
On to `CC(Oc1ccccc1)C(=O)N[C@@H]1C(=O)N2[C@@H]1SC(C)(C)[C@@H]2C(=O)O` (some centres not stated), for which the activation is -1.06% (inactive) and 61.5% (active). Moreover, under setting [1], the activation is -1.47% and 49.3%.
As to `CCN(CC)c1ccc2cc(-c3nnc(Nc4ccccc4F)s3)c(=O)oc2c1`, the activation was -10.4% (inactive). Further, the activation under setting [1] is -12.8%.
With `Cn1nc(C(F)(F)F)cc1C(=O)N1CCCC(O)(CO)CC1` (configuration not stated), the activation was 3.25% (inactive). Besides, the activation under setting [1] was 1.85%.
Taken in the same sequence, the figures for `O=C(CNCCN1CCOCC1)N(Cc1ccccc1)Cc1cccs1` were -7.58% (inactive) and -12.6%.
For `Cc1ccc(Sc2ncccc2C(=O)N2CCN(c3nccc(-c4cccc(C(F)(F)F)c4)n3)CC2)cc1`, the activation was 14% (inactive). Further, under setting [1], the activation was determined as 18.9%.
For `Cc1cc2nc3c(=O)[nH]c(=O)nc-3n(C[C@H](O)[C@H](O)[C@H](O)CO)c2cc1C`, in that order: 71.4% (active) and 64.2%.
Turning to `COc1cc(C=C2SC(=S)NC2=O)cc(Br)c1O`, the activation was 668% (active). In addition, under setting [1], the activation stood at 942%.
Taken in the same sequence, the figures for `CCCCCCCC(=O)Nc1c(-c2ccc(Cl)cc2)nc2cc(C)ccn12` were -5.12% (inactive) and 1.14%.
For `CCOc1ccc(/C=C(\C#N)c2[nH]nc(N)c2C#N)cc1OCC`, in that order: -1.82% (inactive) and -4%.
Taken in the same sequence, the figures for `CC(=O)N1CCC(C(=O)N2CCCC(C(=O)c3ccc(C(F)(F)F)cc3)C2)CC1` (configuration not stated) were 0.616% (inactive) and -1.09%.
In the case of `CC(C(=O)O)N1C(=O)/C(=C/c2ccccn2)SC1=S` (configuration not stated), the activation was -2.67% (inactive). Moreover, under setting [1], the activation is -6.6%.
Taken in the same sequence, the figures for `COc1cc2c(cc1O)[C@@H](Cc1ccc(O)cc1)[N+](C)(C)CC2` were 5.5% (inactive) and -4.18%.
Taken in the same sequence, the figures for `CC1Cc2c(NC(=O)CSCc3ccccc3)nn(C)c2NC1=O` (configuration not stated) were 3.06% (inactive) and -2.58%.
For `COc1ccc2cc(C3CN(C(=O)c4ccc[nH]4)CCO3)ccc2c1` (configuration not stated), in that order: -5.79% (inactive) and -7.4%.
Regarding `CCc1ccc(C2C(C#N)C(=N)SC(=N)C2C#N)cc1` (configuration not stated), the activation was 0.645% (inactive). Besides, the activation under setting [1] was -2.49%.
Taken in the same sequence, the figures for `O=c1[nH]c(Cn2nnc3ccccc3c2=O)nc2ccccc12` were -3.31% (inactive) and -3.64%.
For `CCN1C(=O)CSC1=C(C#N)C(N)=O`, in that order: 4.07% (inactive) and -0.252%.
For `c1csc(-c2nc(CSc3nnc(-c4cccs4)n3C3CC3)co2)c1`, in that order: -0.388% (inactive) and 7.96%.
Turning to `COc1ccc(OCC(O)CN(Cc2cccn2C)CC2CCCO2)cc1` (configuration not stated), the activation is 18.8% (inactive). The activation under setting [1] amounted to 19.6%.
With `CN(c1ccccc1)c1nnc(C(O)c2cc(F)c(F)c(F)c2)s1` (configuration not stated), the activation was 0.561% (inactive). Under setting [1], the activation is -0.28%.
Consider `C/C=C/c1cc(C(=O)N2CCN(CCO)CC2)cc(OC)c1OC`, for which the activation is 2.68% (inactive). In addition, the activation under setting [1] is 0.348%.
Taken in the same sequence, the figures for `O=C(Nc1nc2c(s1)CCC2)c1cnn(Cc2ccccc2)c1` were -0.747% (inactive) and -2.1%.
For `COc1cccc(OC)c1-c1cnnc(NCCN2CCCc3ccccc32)n1`, in that order: 19.3% (inactive) and 11.8%.
Consider `CC(C)N(CC1CCC(=O)N1)C(=O)c1cc(Cl)c[nH]c1=O` (configuration not stated), for which the activation is -1.21% (inactive). The activation under setting [1] amounted to -6.03%.
For `CCCCN(C)C(=O)c1cnn(-c2ccccc2)c1`, in that order: 0.0336% (inactive) and -1.33%.
Consider `COc1ccccc1-c1cc(C(=O)N2CCCC2)n2nc(C(C)(C)C)cc2n1`, for which the activation is 3.24% (inactive). For the same molecule, the activation under setting [1] stood at 10.6%.
Taken in the same sequence, the figures for `NC(=O)[C@@H]1CN2CCN(C(=O)c3ccco3)C[C@@H]2[C@H]1c1ccccc1` were 2.73% (inactive) and 0.0894%.
For `Cc1ccc(CN(CCN2CCOCC2)CC(O)c2ccccc2)s1` (configuration not stated), in that order: 1.67% (inactive) and 15.8%.
As for `COc1ccc(NCc2cccc(F)c2)cc1N1CCOC1=O`, the activation was 11.9% (inactive) and 1.76% (inactive). Under setting [1], the activation was 10.7% and -0.214%.
As to `CCCc1cc(=O)n2[nH]c(C)c(-c3cccc4ccccc34)c2n1`, the activation is -15.2% (inactive). In addition, the activation under setting [1] is -20.4%.
For `COC(=O)Cn1cc(C=C(C#N)C(=O)NCCc2c[nH]c3ccccc23)c2ccccc21`, in that order: 1.04% (inactive) and 1.01%.
For `CCOC(=O)C1CCN(C(=O)CC2CSc3nc4c(c(=O)n32)CCCC4)CC1` (configuration not stated), in that order: -0.315% (inactive) and -2.68%.
Consider `COc1ccc(CC2c3cc(OC)c(OC)cc3CC[N+]2(C)CCC(=O)OCCCCCOC(=O)CC[N+]2(C)CCc3cc(OC)c(OC)cc3C2Cc2ccc(OC)c(OC)c2)cc1OC` (configuration not stated), for which the activation is 41.9% (inactive) and -3.83% (inactive) and 69.2% (active). Further, the activation under setting [1] is 33.2% and 2.45% and 52.5%.
For the molecule `O=C(CCc1ccco1)N1CCc2onc(-c3ccc(C(F)(F)F)cc3)c2C1`, the activation was 3.67% (inactive). Under setting [1], the activation was -10.1%.
As for `CC(C(=O)O)N1C(=O)/C(=C/c2ccc(N(C)C)cc2)SC1=S` (configuration not stated), the activation was 64.5% (active). Moreover, the activation under setting [1] came out at 54.2%.
For `COc1ccc(CC(=O)N(Cc2nc3cc(Cl)ccc3o2)C2CCCC2)cc1OC`, in that order: 4.51% (inactive) and -5.03%.
For the molecule `O=C(Cc1cnn(-c2ccccc2)n1)N1CCCCCCC1`, the activation is 10.9% (inactive). Also, the activation under setting [1] is 7.94%.
For the molecule `Cc1csc(N(C)C(=O)c2cc(N3CCNC3=O)ccc2F)n1`, the activation was -7.45% (inactive). Also, the activation under setting [1] was -7.61%.
For `Cc1cc(S(=O)(=O)C(CNC(=O)CC(C)(C)C)c2cccs2)ccc1F` (configuration not stated), in that order: 5.15% (inactive) and 2.88%.
With `Nc1[nH]n(-c2c(Cl)cc(Cl)cc2Cl)c(=O)c1N=Nc1cccc(C(F)(F)F)c1`, the activation is -0.505% (inactive). Under setting [1], the activation is -6.22%.
Turning to `COc1ccc(C(=O)C=Cc2cc(Br)c(O)c(OC)c2)cc1F`, the activation was 172% (active). Also, the activation under setting [1] was determined as 160%.
For `c1ccc2c(-c3noc4c3CN(CC3CCCO3)CC4)cccc2c1` (configuration not stated), in that order: 14.2% (inactive) and 6.24%.
For `NC(=O)CN1C(=O)COc2ccccc21`, the activation is -19.8% (inactive). In addition, under setting [1], the activation stood at -26.8%.
For `O=c1oc2c(Cl)cc(Cl)cc2cc1-c1nnc(Nc2ccccc2F)s1`, in that order: 3.96% (inactive) and 1.58%.
Taken in the same sequence, the figures for `COc1ccc(C)c2sc(N(Cc3ccccc3)C(=O)c3ccc([N+](=O)[O-])o3)nc12` were 3.04% (inactive) and 0.795%.
For `CC1CN(C(=O)NCC(C)N(C)c2ccccc2)CC(C)O1` (configuration not stated), in that order: 4.84% (inactive) and 1.94%.
For the molecule `c1ccc(Nc2nc(-c3ccco3)nc3ccccc23)cc1`, the activation was -1.91% (inactive). Also, the activation under setting [1] is 4.58%.
Taken in the same sequence, the figures for `CCCCNc1ncnc2sc3c(c12)CCC(C)C3` (configuration not stated) were 1.78% (inactive) and 2.41%.
As to `Cc1ccc(NC(=O)Cn2cnc3sc4c(c3c2=O)CCC4)c(F)c1`, the activation is -14.9% (inactive). Besides, the activation under setting [1] amounted to -15.4%.
For `Nc1c(Oc2ccccc2)cc(Nc2ccccc2)c2c1C(=O)c1ccccc1C2=O`, in that order: -6.94% (inactive) and -5.96%.
As for `CCCN(C(=O)Cn1nc(C)c2ccccc2c1=O)[C@@H]1CCCC[C@H]1O`, the activation is 0.206% (inactive). The activation under setting [1] was -0.142%.
`COCCN(Cc1cc(NC(=O)c2cccc(F)c2)ccc1N(C)C)C(=O)NC(C)(C)C`: the activation was -2.37% (inactive). Also, under setting [1], the activation is -0.561%.
Taken in the same sequence, the figures for `COc1ccc(C(CC(=O)N(C)Cc2cnccn2)c2ccccc2)cc1` (configuration not stated) were 16% (inactive) and 4.14%.
For the molecule `O=[N+]([O-])c1c(Nc2ccccc2)[nH]c2ccccc12`, the activation was 15.3% (inactive). Also, under setting [1], the activation is 12.9%.
Consider `O=C(O)c1[nH]ncc1CN1CCc2onc(-c3ccc(C(F)(F)F)cc3)c2C1`, for which the activation was 78.5% (active). Under setting [1], the activation is 41.2%.
Taken in the same sequence, the figures for `O=C(Nc1ccc(N2CCC(Cc3ccccc3)CC2)c(C(=O)NCc2ccc(F)cc2)c1)c1cccc([N+](=O)[O-])c1` were -3.24% (inactive) and 7.02%.
For `OCc1ccc(CN2CCC(Oc3ccc(Cl)cc3)CC2)o1`, in that order: 2.49% (inactive) and 0.105%.
For `Cc1nc(N)sc1C(=O)N/N=C1\CCn2cccc21`, in that order: 4.89% (inactive) and 3.57%.
As for `CCn1c(C2CCN(CCC3=C(C)CCCC3(C)C)CC2)nn(C)c1=O`, the activation was 14.4% (inactive). Under setting [1], the activation was determined as 4.06%.
Regarding `COc1cccc(CSc2nnc(CNC(=O)Nc3cc(OC)cc(OC)c3)n2-c2ccc([N+](=O)[O-])cc2)c1`, the activation was 22.3% (inactive). In addition, under setting [1], the activation stood at 16.8%.
For `Cc1c(NC(=O)C(C)(C)c2ccccc2)cccc1C(=O)N1CCOCC1`, in that order: 2.93% (inactive) and 1.78%.
For `CCOC(=O)OC(C)OC(=O)C1N2C(=O)C(NC(=O)[C@H](N)c3ccccc3)C2SC1(C)C` (some centres not stated), in that order: -11.5% (inactive) and -16.7%.
For `CC(c1cccs1)N(C)C(=O)c1n[nH]c(C2CC2)c1Br` (configuration not stated), in that order: -2.08% (inactive) and 0.622%.
As for `CC1CCN(C(=O)C(C)Nc2ccc3c(c2)OCO3)CC1` (configuration not stated), the activation was 3.12% (inactive). The activation under setting [1] came to 1.09%.
Regarding `O=C(NC1C=CS(=O)(=O)C1)c1cccc2ccnn12` (configuration not stated), the activation was 22.3% (inactive). Under setting [1], the activation is 9.91%.

(Values after PubChem BioAssay AID1259423 (Fisher Drug Discovery Resource Center, 2018).)
